Source: PubChem BioAssay AID686978 (National Center for Advancing Translational Sciences (NCATS), 2013)
The whole screen tested about 420,000 compounds, of which about 64,000 (15%) were called active. Roughly 27% stayed inconclusive and do not appear here. Calls follow the shape of the dose curve; as a rule, active = well fitted inhibition curve with a large enough effect; inconclusive = small, poorly fitted or top-dose-only effect; inactive = flat fitted curve, though single readings scatter. A selection follows.

Assay: qHTS for Inhibitors of human tyrosyl-DNA phosphodiesterase 1 (TDP1): qHTS in cells in absence of CPT; also: nearly all actives have a fitted effect of over 55% in size
Conditions: DT40 Tdp1-/- hTDP1 cells, no CPT, ATP luminescence, 48 h; activity change, negative = growth inhibition: at 46.2 µM (top of the series)
Summary of the method: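 Growth kinetics read by CellTiter-Glo luminescence after ≥48 hr at 37 °C. Cells: DT40 Tdp1-/- stably carrying human TDP1, 400 per well, compound exposure in the absence of CPT (DMSO vehicle).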
% is scaled to controls: 0 for no effect and ±100 for the full control effect; potency is read from the fitted curve at half-maximal effect.

SMILES	activity change, negative = growth inhibition	Potency
O=C(Nc1ccccc1Br)c1cc(CN2CCCC2)on1	-15% (inactive)	
CC(OC(=O)c1ccc(NS(=O)(=O)c2ccc3[nH]c(=O)[nH]c3c2)cc1)C(=O)Nc1cccc(Cl)c1Cl (configuration not stated)	3.55% (inactive)	
O=C(COC(=O)c1ccco1)Nc1ccc(Cl)cn1	6.19% (inactive)	
C#CCOCCOCCOCCNc1nc(N2CCN(C(=O)[C@H](CCCN=C(N)N)n3cc(C(N)[C@@H](C)CC)nn3)CC2)nc(N2CCN(C(=O)[C@H](CO)n3cc([C@@H](N)C(C)C)nn3)CC2)n1 (some centres not stated)	-2.88% (inactive)	
NC(=O)Cc1nc2scc(-c3ccc(Cl)cc3)c2c(=O)[nH]1	-7.87% (inactive)	
O=C(Nc1cccc(Cl)c1)c1cncn1-c1ccc(F)cc1	-3.19% (inactive)	
Cn1c(N)cc(=O)n(C)c1=S	-14% (inactive)	
c1csc(CN2CCN(Cc3cccs3)C2c2cccs2)c1	9.91% (inactive)	
COC(=O)[C@@]1(Cc2ccc(F)cc2)[C@H]2c3cc(C(=O)N(C)C)n(CCc4c[nH]c5ccc(OC)cc45)c3C[C@H]2CN1C(=O)c1ccccc1		23.1 µM (active)
COC(=O)c1ccc(C)c(NC(=O)Cn2c(C)csc2=O)c1	23.5% (inactive)	
Cc1cccc(NC(=O)CSc2nc3c(oc4ccccc43)c(=O)n2-c2ccc(F)cc2)c1	-29.1% (inactive)	
Cc1cccc(N2C(=O)N3[C@H](c4ccc(F)cc4)[C@@H]4C(=O)N(C5CCCCC5)C(=O)[C@@H]4[C@]3(Cc3ccccc3)C2=O)c1	-7.34% (inactive)	
O=C1OCC2=C1C(c1ccc(Cl)cc1)c1cc3c(cc1O2)OCO3 (configuration not stated)		16.4 µM (active)
Cc1cccc(OCC(O)Cn2c(N3CCCCC3)nc3c2c(=O)[nH]c(=O)n3C)c1 (configuration not stated)		23.1 µM (active)
O=C(O)c1ccccc1C(=O)NC1=NN(c2ccccc2)CC1	3.54% (inactive)	
CCc1nnc(NC(=O)CCC(=O)NCc2ccccc2OC)s1	5.54% (inactive)	
COC(C[C@@H]1O[C@@H]1C(=O)[C@@H](C)OCc1ccccc1)OC	-0.475% (inactive)	
Nn1c(SCC(=O)Nc2nccs2)nncc1=O	-5.81% (inactive)	
Oc1[nH]c2ccccc2c1N=Nc1c(F)c(F)c(F)c(F)c1F		13 µM (active)
CCCc1cc(C(=O)Nc2ccc(Cl)cn2)cs1		inactive
O=Cc1c(NCCCN2CCCC2=O)c2ccccc2[nH]c1=O	-12.5% (inactive)	
O=C(O)c1ccccc1C(=O)Nc1nc(-c2ccccc2)cs1	-0.805% (inactive)	

SMILES	activity change, negative = growth inhibition	Potency
Cc1nc2ccc(C(=O)N(C)CC3CCCN(CCc4ccc(Cl)cc4)C3)cc2[nH]1 (configuration not stated)	5.16% (inactive)	
CC1(C)OC(=O)C2=C(C[C@@H](C3CCCCC3)O[C@@H]2c2ccc(Cl)cc2)O1		20.6 µM (active)
CCOC(=O)C1=C(N)N2C(=O)C(C)SC2=C(C(=O)OCC)C1c1cc(OC)c(OC)c(OC)c1 (configuration not stated)	15.8% (inactive)	
S=C(Nc1ccc2c(c1)OCO2)N1CCCC1	5.97% (inactive)	
O=C(NC1=NCCS1)c1ccc(Cl)s1	3.11% (inactive)	
COC(=O)c1c(OCc2ccc(F)cc2)cc(=O)n2c1CCN(Cc1ccc3cccnc3c1)CC2	-16.2% (inactive)	
Cn1nnc(NC(=O)CSc2ncn[nH]2)n1	-0.455% (inactive)	
COC(=O)c1[nH]c2ccccc2c1NS(=O)(=O)c1ccc(OC)cc1OC	1.01% (inactive)	
CCCSc1nc2c(c(=O)[nH]c(=O)n2C)n1CCc1ccccc1	-23.1% (inactive)	
COC(=O)c1nc(NC(=O)c2ccccc2)n[nH]1	-12.7% (inactive)	
CC1CCCC(NC(=O)c2cc(-c3ccncc3)nc3ccccc23)C1C (configuration not stated)		23.1 µM (active)
O=C1CC(c2c(F)cccc2Cl)C(n2cncn2)C(O)=C1C1NCCc2ccccc21 (configuration not stated)	-4.41% (inactive)	
CCOC(=O)[C@H]1CCC[C@@H](NS(=O)(=O)c2ccc(NC(C)=O)cc2)C1	-27.8% (inactive)	
COc1ccc(CN2C(=O)CN=C2Nc2ccc(C)cc2C)cc1	5.62% (inactive)	
CC(=O)Nc1ccc(NC(=O)c2ccc3c(c2)C(=O)N(c2ccccc2C)C3=O)cc1	5.82% (inactive)	
COc1ccc(CCNC(=O)/C(C#N)=C2\N=C(NC(=O)c3cccs3)c3ccccc32)cc1		10.3 µM (active)
O=C1C(=O)N(CCCO)C(c2ccccc2)/C1=C(\O)c1ccc(Br)cc1 (configuration not stated)	-1.82% (inactive)	
Cc1nc2ccc(S(=O)(=O)NCC(=O)O)cc2s1	-26.2% (inactive)	
CC1CC(=O)Nc2ccccc2N1S(=O)(=O)c1cccs1 (configuration not stated)	-2.79% (inactive)	
Cc1nc2ccccn2c(=O)c1NC(=O)c1c(F)cccc1F	-16.3% (inactive)	
CCCCCCCCCCCCCCCCO	4.89% (inactive)	
Cc1ccc(CSc2oc(-c3cccs3)nc2S(=O)(=O)c2ccc(C)cc2)cc1		5.17 µM (active)

SMILES	activity change, negative = growth inhibition	Potency
COc1ccc(C)cc1NC(=O)Nc1ccccc1SC	-14% (inactive)	
CCC(=O)N1CCN=C1SCc1ccc(F)cc1	-0.0309% (inactive)	
COc1ccc(CCC(=O)OCC(=O)Nc2ccc(C)c(S(=O)(=O)N(C)C)c2)cc1	-4.58% (inactive)	
CCOC(=O)c1c(S(=O)(=O)N2CCCC(C(=O)NCc3cccc(C)c3)C2)c(C)n(C)c1C (configuration not stated)	-4.19% (inactive)	
COc1ccccc1/C=C/C1=NC(=C\N(C)C)/C(=O)O1		20.6 µM (active)
CCOc1c(OC)cc(C2C(C#N)=C(N)Oc3n[nH]c(-c4ccncc4)c32)cc1OC (configuration not stated)	-6.03% (inactive)	
COc1ccccc1NC(=O)C1=C(C)Nc2nnnn2C1c1cccc(Br)c1 (configuration not stated)	5.32% (inactive)	
Cc1nnc(Nc2ccccc2F)s1	-0.0224% (inactive)	
COc1ccc(C2/C(=C(/O)c3ccccc3)C(=O)C(=O)N2C)c(OC)c1 (configuration not stated)	-1% (inactive)	
COc1ccc(-c2nc(CS(=O)CC(=O)NCc3ccccc3)c(C)o2)cc1OC (configuration not stated)	6.91% (inactive)	
COc1ccc(CC(=O)N2N=C(C)CC2(O)C(F)(F)F)cc1 (configuration not stated)		3.26 µM (active)
CC(=O)Oc1cccc(N2C(=O)CC(Nc3ccc(N4CCOCC4)cc3)C2=O)c1 (configuration not stated)	2.95% (inactive)	
CN1CCN(CC#CCC2(O)c3ccccc3-c3ccccc32)CC1	-7.87% (inactive)	
CC(C)(C)CC(C)(C)NCC(O)COCCOc1ccc(Br)cc1 (configuration not stated)		2.31 µM (active)
O=C(Nc1cccc(F)c1)N1CC2(CCN(C(=O)c3csnn3)CC2)C1	-12.5% (inactive)	
C[C@H](CO)N1C[C@H](C)[C@@H](CN(C)C(=O)c2cnccn2)Oc2ncc(Br)cc2C1=O	-16.7% (inactive)	
O=C(CSc1nnc(-c2c[nH]c3ccccc23)o1)c1ccccc1	-10.2% (inactive)	
CCN1CCCC1CNC(=O)c1cc2cc(OC)c(OC)cc2[nH]1 (configuration not stated)	11.2% (inactive)	
CCN(CC)c1ccc(C(=O)c2cnc(/N=C/N(C)C)s2)cc1	1.44% (inactive)	
O=C(NCCC1=CCCCC1)c1ccc(-n2cncn2)cc1	10.9% (inactive)	
COc1ccc(OCC(=O)OCC(=O)Nc2ccc(S(=O)(=O)N3CCCCC3)cc2)cc1	3.34% (inactive)	
COc1ccc(-c2ccc(CN3C(CC(C)C)C(=O)N(Cc4cn(CC5CCCCC5)nn4)CCS3(=O)=O)cc2)cn1 (configuration not stated)		18.4 µM (active)

SMILES	activity change, negative = growth inhibition	Potency
Cc1nn(CC(=O)NCC2CCCO2)c(=O)c2cc3ccccc3n12 (configuration not stated)	-3.75% (inactive)	
CC(=O)OC1CCC2(C)C(=CCC3C4CC(=O)N(O)C(=O)C4(C)CCC32)C1 (configuration not stated)		5.17 µM (active)
CC(C)N(Cc1nnc(-c2ccc(Cl)cc2)o1)C(=O)C1=COCCO1	-48.1% (inactive)	
COc1ccccc1C1=Nc2cccc3cccc(c23)N1		5.17 µM (active)
Cc1ccc(Cn2c(=O)n(-c3ccc(C)cc3)c(=O)c3c2c2cc(C)ccc2n3C)cc1	-13.4% (inactive)	
Cc1cc(NC(=O)CN2C(=O)NC(CCc3ccccc3)C2=O)no1 (configuration not stated)	14.2% (inactive)	
Cc1ccc2c(C)nc(N3CCCC(C(=O)NC(C)(C)CO)C3)nc2c1 (configuration not stated)	-23.1% (inactive)	
COCCN(C(=S)Nc1ccccc1OC)C1CCN(C(C)C)CC1	13.4% (inactive)	
O=C1/C(=C/c2ccc(F)cc2)SC(=S)N1NS(=O)(=O)c1ccccc1	-19.1% (inactive)	
FC(F)(F)c1nnc2sc(-c3ccco3)nn12	15.9% (inactive)	
CCOC(=O)CCCN1CC(O)=C(c2nc3ccccc3s2)C1=N	-22.8% (inactive)	
COCC1CCCCN1C(=O)c1cc(COc2ccc(C)c(C)c2)on1 (configuration not stated)		20.6 µM (active)
O=C(N/N=C/c1c[nH]c2ccccc12)c1ccccc1O	-15.3% (inactive)	
CN(C(=O)c1ccccn1)c1nnc(-c2ccccn2)s1	-6.67% (inactive)	
CCCc1nc2c(c(=O)c3ccccc3n2C)c(=O)n1C1CCCCCC1		16.4 µM (active)
O=C(Nc1nn(Cc2ccccc2F)cc1Br)c1cccs1	-22.2% (inactive)	
Cc1ccccc1OCCOc1ccc([N+](=O)[O-])cc1/C=N/n1cnnc1		1.46 µM (active)
Cc1cccc(-c2nc(Nc3ccc(O)cc3)c3ccccc3n2)c1		20.6 µM (active)
Cc1ccc(Nc2c(O)nc[nH]c2=O)cc1C	-1.29% (inactive)	
Cn1c(SCC(=O)Nc2cccc(NC(=O)c3cccs3)c2)nnc1-c1ccncc1	-21.6% (inactive)	
CCCCN1C(=O)C(CC(=O)NCc2cccs2)CC(C(=O)N2CCOCC2)=C1C (configuration not stated)	-0.267% (inactive)	
CCCc1nn2c(=O)cc(COC(=O)c3ccc(NC(=O)COc4ccc(F)cc4)cc3)nc2s1	-22.2% (inactive)	

SMILES	activity change, negative = growth inhibition	Potency
c1ccc(-n2nnnc2N2CCOCC2)cc1	-13.8% (inactive)	
CC1(C)OC(=O)C2=C(C[C@@H](C3CC3)O[C@H]2c2ccc(Cl)cc2)O1	-11.7% (inactive)	
Cc1ccc(S(=O)(=O)NCc2cn3ccsc3n2)c(C)c1	-25.2% (inactive)	
Cc1ccc(OC(=O)c2cc3ccccc3o2)cc1	-2.8% (inactive)	
O=S(=O)(c1ccc(Cl)cc1)c1nc(-c2ccccc2F)oc1NCCN1CCOCC1	-28.5% (inactive)	
OC(CNC1CCCC1)COc1ccc(F)cc1 (configuration not stated)	-3.38% (inactive)	
COC(=O)[C@]1(C)N[C@H](c2ccc(-c3ccc(Cl)c(Cl)c3)cc2)[C@@H]2C(=O)N(C)C(=O)[C@@H]21		16.4 µM (active)
Cc1ccc(CNC(=O)CSc2c3c(nc4cc(Cl)ccc24)CCCC3)cc1		14.6 µM (active)
C[C@H]1COC(=O)[C@H](CC(=O)OC(C)(C)C)C/C=C\C[C@@H](CC(=O)N[C@H](CO)Cc2ccccc2)C(=O)N1		14.6 µM (active)
Cc1ccc(CNC(=O)CCNS(=O)(=O)c2ccc(Br)s2)cc1	-15.4% (inactive)	
COc1cc(Cl)cc(C2NC(=O)NC(C)=C2C(=O)NCc2ccccc2)c1O (configuration not stated)	-1.85% (inactive)	
CCCC12CN3CC(CCC)(CN(C1)C3c1c[nH]c3ccc(OC)cc13)C2=O (configuration not stated)		10.3 µM (active)
COc1cc(OC)c(C2C=C(C(=O)O)Nc3ncnn32)cc1OC (configuration not stated)	31.7% (inactive)	
COc1ccc(-n2cnnc2SCC(=O)Nc2cccc(S(N)(=O)=O)c2)cc1	4.46% (inactive)	
CCN1CCN(c2cc(C)c3cc(NC(=O)c4cc(Cl)ccc4OC)ccc3n2)CC1		4.11 µM (active)
O=C(COC(=O)c1cccc(Cl)c1)NC(=O)NCc1ccccc1	5.96% (inactive)	
Cc1ccc(CNC(=O)Cn2cnc3c(NCc4ccccc4)ncnc32)o1		8.2 µM (active)
C[C@]12C=CC(=O)C=C1CC[C@@H]1[C@@H]2C(=O)C[C@@]2(C)[C@H]1CC[C@]2(O)C(=O)CO	-10.7% (inactive)	
CC(C)NC(=O)N1CC[C@@]2(CCCN(C(=O)c3ccco3)C2)C1	-4.55% (inactive)	
